# Screening data: PubChem, National Center for Advancing Translational Sciences (NCATS)
# Sm TGR inh – inhibitors of Schistosoma mansoni thioredoxin glutathione reductase | Q962Y6 | purified TGR, DTNB reduction, TNB absorbance 405 nm | Potency, µM (titrated, usually from 114 µM), for the others: at the highest dose activity change, negative = inhibition, actives largely listed as inhibitors | 3% of 360,000 active | AID 485364; note: nearly all actives have a fitted effect of over 60% in size
#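 First, TGR (20 nM dispensed) and NADPH were mixed with compound. Second, a 15 min room-temperature incubation followed. Third, further NADPH and then DTNB were added to start the reaction. Finally, TNB absorbance was monitored kinetically.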
# FMDV antiviral – foot and mouth disease virus antiviral activity; FMDV antiviral cell-based qHTS; Potency, µM (series often up to 57.9 µM), for inactives: at the highest dose activity change, negative = inhibition, most hits filed as inhibitors; 1.2% of 410,000 active; calls by dose curve; tested in HEK293T cells; note: read-out not given here; nearly all actives have a fitted effect of over 45% in size
# AMA1-RON2 inh – inhibitors of Plasmodium falciparum AMA1-RON2 interaction. Potency, µM (top dose mostly 58.2 µM), inactives show at the top dose activity change, negative = inhibition, usual class: inhibitors. 0.2% of 360,000 active. AlphaScreen AMA1-biotinylated RON2 peptide binding. AID 720542;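 note: 0% = vehicle wells and -100% = peptide control; nearly all actives have a fitted effect of over 45% in size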
#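 AMA1 (3D7) with his tag at 25 nM final met compounds first, then biotinylated RON2 peptide at 25 nM; detection used donor plus acceptor beads, 10 µg/mL apiece, read by AlphaScreen after 30 min at room temperature.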
# AmpC inh detg – blocks E. coli AmpC beta-lactamase in detergent assay; AmpC hydrolysis of nitrocefin, absorbance 480 nm, 0.01% Triton; P00811; Potency, µM (doses to about 114 µM), for the others: top-dose activity change, negative = inhibition, hits mostly inhibitors; 0.041% of 370,000 active;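 note: 0% = no-compound wells and -100% = no-enzyme wells; nearly all actives have a fitted effect of over 25% in size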
# Target sequence (P00811 whole entry, looked up): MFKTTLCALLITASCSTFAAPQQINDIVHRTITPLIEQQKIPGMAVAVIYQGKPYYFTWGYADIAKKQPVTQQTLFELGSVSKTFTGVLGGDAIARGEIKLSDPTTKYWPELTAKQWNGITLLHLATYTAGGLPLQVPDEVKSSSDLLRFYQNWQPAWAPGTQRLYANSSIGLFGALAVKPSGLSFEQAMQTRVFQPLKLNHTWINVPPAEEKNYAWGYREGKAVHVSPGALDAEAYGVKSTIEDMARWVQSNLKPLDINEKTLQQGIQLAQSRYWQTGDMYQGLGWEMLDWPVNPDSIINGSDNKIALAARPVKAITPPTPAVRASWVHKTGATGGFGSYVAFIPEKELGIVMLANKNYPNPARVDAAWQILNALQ
#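 20 mM phosphate pH 7.0 + 0.01% (detergent screen) or 0.0001% Triton X-100; 5.3 nM AmpC reagent; cpd preinc 15 min RT; nitrocefin (800 uM stock) to start; A480 q20 s × 4 min; Activity was normalised to no-enzyme and no-compound control wells.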
# AmpC inh no detg – blocks E. coli AmpC beta-lactamase in detergent-free assay; P00811; Potency, µM (top dose mostly 57.1 µM), inactives show at the top dose activity change, negative = inhibition, hits mostly inhibitors; AmpC nitrocefin hydrolysis, absorbance 480 nm, 0.0001% Triton; 0.52% of 330,000 active;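 note: plate controls were no compound for no effect and no enzyme for full effect; nearly all actives have a fitted effect of over 20% in size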
#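 AmpC (5.3 nM in the dispensed reagent) in 20 mM phosphate pH 7.0 with 0.01% (detergent screen) or 0.0001% Triton X-100 was preincubated with compounds for 15 min at room temperature. Nitrocefin was then added from an 800 uM solution, and hydrolysis was followed at 480 nm.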
# Active calls of the source: *; ? = inconclusive; . = not tested or not shown. This is a sample that favours compounds with a hit; in the whole collection about 4.1% have one here. Unless noted, calls come from the whole dose curve; as a rule, active = well fitted curve in the direction sought with a large enough effect; inconclusive = small, poorly fitted or top-dose-only effect, or another doubt; inactive = no such curve, though single readings can be large; an effect the other way counts as inactive or inconclusive. Unless noted, % is set by controls: 0 for no effect and ±100 for the full control effect; potency is the fitted concentration of half-maximal effect.
SMILES,Sm TGR inh,FMDV antiviral,AMA1-RON2 inh,AmpC inh detg,AmpC inh no detg
c1ccc(C(c2ccccc2)N2CCN(c3nc4ccccc4n4cnnc34)CC2)cc1,-9%,28µM*,-14%,0%,-4%
Cc1ccc2nc(NC(=O)Cn3cc4c(n3)CCCCC4)sc2c1,-7%,-7%,22%,?,2.8µM*
COc1ccc2c(c1)CCc1c(C(=O)Nc3c(C)nn(Cc4ccc(Cl)c(Cl)c4)c3C)noc1-2,-11%,?,.,-2%,.
CC(=O)CSc1nc2c(c(=O)[nH]c(=O)n2C)n1Cc1cccc(Br)c1,56µM*,-19%,-6%,-12%,-9%
COc1ccccc1OCC(=O)NCC(c1cccs1)N1CCOCC1 (stereo not given),-6%,-17%,7%,-3%,16%
COC(=O)C1=C(C)N=c2s/c(=C3\C(=O)Nc4ccccc43)c(=O)n2C1c1ccccc1 (stereo not given),50µM*,.,.,?,-19%
Cn1c(=O)c2c(-c3ccccc3)n(N3CCOCC3)cc2n(C)c1=O,-25%,-10%,-1%,?,-14%
O=C(NC(=S)Nc1ccc(N2CCOCC2)cc1)c1cccs1,8.9µM*,80%,35%,-1%,-19%
COc1ccccc1C1CC(c2ccc(Br)cc2)=NN1C(=O)c1cccnc1 (stereo not given),0%,32µM*,-10%,2%,73%
c1ccc2c(c1)[nH]c1c(N3CCSCC3)ncnc12,7%,22µM*,-4%,0%,-2%
COc1ccc(C2NC(=O)N(C)C3=C2C(=O)N(c2cccc(Cl)c2)C3)cc1 (stereo not given),1%,-22%,.,0%,.
O=c1c2cc3c(cc2nc2sc(Nc4cccc([N+](=O)[O-])c4)nn12)OCO3,-2%,-16%,.,0%,.
CCCCCn1c(=O)c(F)cn(Cc2ccc(OC)c([N+](=O)[O-])c2)c1=O,-1%,?,12%,-5%,-1%
CC(=O)Nc1cccc(N2C(=O)CC(N3CCC(C(=O)N4CCCCC4)CC3)C2=O)c1 (stereo not given),20µM*,0%,3%,?,-27%
O=S(=O)(NN1CCOCC1)c1ccc(Br)cc1,-31%,-9%,3%,4%,-15%
COc1ccc(CNC(=O)c2cc(-c3ccc(OC)c(OC)c3)nc3n[nH]c(-c4ccc(C)cc4)c23)cc1,8%,-19%,.,2%,.
CCN1C(=O)C2(C(C(=O)c3ccc(C)o3)=C(O)C(=O)N2CCCN(C)C)c2ccccc21 (stereo not given),32µM*,3%,-1%,-8%,8%
CCOC(=O)N1CCC(NC(=O)c2ccc(CS(=O)(=O)c3c(Cl)cccc3Cl)o2)CC1,?,-24%,16%,?,42%
Cc1ccc(NC(=O)CSc2nc(N)c3cc4c(nc3n2)CCCC4)cc1,3%,35%,30%,-5%,14µM*
COc1cccc(NC(=O)c2cnc(SCC(=O)N3CCOCC3)n(C)c2=O)c1,-2%,22µM*,.,4%,.
Cc1ccc(NC2=C(Cl)C(=O)OC2OC(C)C)cc1 (stereo not given),2%,-1%,0%,-2%,-45%
COC(=O)c1c(NC(=O)/C=C/C(=O)O)sc(C)c1-c1ccc(C(C)C)cc1,?,14µM*,-19%,-15%,-21%
CC(C)(C)C#CC(CCc1ccccc1)OS(N)(=O)=O (stereo not given),28µM*,.,.,1%,8%
C/C(=N\Nc1ccc(C)c(Cl)c1)c1ccncc1,-28%,21%,11%,2%,-23%
CCSC1=NC2(CCCCC2)Nc2sc3c(c21)CCCC3,56µM*,?,-5%,?,-24%
O=C(N[C@H]1CCC(=O)N(CCSc2ccc(Br)cc2)CC1)OCc1ccccc1,0%,32µM*,-7%,9%,80%
CCN(CC)S(=O)(=O)c1ccc(Cl)c(NC(=O)COC(=O)c2ccc([N+](=O)[O-])o2)c1,6.3µM*,-1%,-6%,0%,-34%
N=C(N)c1ccc(N=Nc2c(O)ccc3c2[nH]c2ccccc23)cc1,.,1%,25µM*,.,.
COc1cc(OC)c2c(-c3ccccc3)cc(=O)oc2c1C(CC(=O)N1CCOCC1)c1ccc(N(C)C)cc1 (stereo not given),?,35%,?,6%,169%
